This passage reports z-score and composite z-score results from PubChem BioAssay.

Experiment [1] is described as follows: resazurin metabolic signal in HepG2 cells – cell-based, resazurin fluorescence, 24 h, PK04 Diversity Set, profiling panel (AID 1172). Note: test concentration not given here. As to conditions: HepG2 viability, higher = more signal. (The colour change of resazurin is a common sign of viable cells or microbes.)
Experiment [2] in a line: budding yeast growth changes without added modifier – OD600, strain BY4716, 24 h, basal condition, primary screen (AID 1173). To be noted: S. cerevisiae BY4716 growth, OD600, 24 h; higher = more signal, called active from +8 up or from −8 down.
The nature of experiment [3]: viability profiling in MM1S myeloma cells – cell-based, resazurin fluorescence, basal, 24 h, PK04 Diversity Set, profiling panel (AID 1174).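 Note: MM1S multiple myeloma cell line; test concentration not given here.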 As to conditions: higher = more signal, called active from +8 up or from −8 down.
The target in experiment [4] is Dihydroorotate dehydrogenase (quinone), mitochondrial (Plasmodium falciparum (isolate 3D7)) (UniProt Q08210). In words: inhibition of P. falciparum DHODH – biochemical, C-terminal His tag, absorbance 600 nm, primary screen (AID 1175).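 Note: recombinant parasite enzyme with a five histidine tag at its C terminus; test concentration not given here.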 As to conditions: PfDHODH enzyme, DCIP absorbance 600 nm; higher = more signal, called active from +8 up or from −8 down.
Experiment [5] in a line: inhibition of PAO1 biofilm formation – strain PAO1, LB-PBS medium, absorbance 600 nm, primary screen (AID 1176). Note: test concentration not given here. As to conditions: P. aeruginosa PAO1 growth/biofilm, A600, 12 h; higher = more signal.
The nature of experiment [6]: growth modulation of vineyard yeast isolate – strain RM11-1a, OD600, basal, 24 h, primary screen (AID 1177).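 Note: cultures grown under basal conditions with no added stressor; test concentration not given here.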 As to conditions: S. cerevisiae RM11-1a growth, OD600, 24 h; higher = more signal, called active from +8 up or from −8 down.
A short description of experiment [7]: growth of efflux-deficient E. coli DRC39 – strain DRC39, OD650, 24 h, E. coli filamentation inducers, primary screen (AID 1178).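 Note: growth measured as culture turbidity by optical density at 650 nm; test concentration not given here.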 As to conditions: E. coli DRC39 acrAB, higher = more signal, called active from +8 up or from −8 down.
Experiment [8] in a line: growth of efflux-deficient E. coli DRC39 – strain DRC39, OD650, 48 h, E. coli filamentation inducers, primary screen (AID 1179).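 Note: screen aims at cell division blockers that make cells filament.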 As to conditions: E. coli DRC39 delta-acrAB growth, higher = more signal, called active from +8 up or from −8 down.
Experiment [9] can be described thus: viability profiling in RPMI8226 myeloma cells – cell-based, resazurin fluorescence, basal, 24 h, PK04 Diversity Set, profiling panel (AID 1180).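 Note: RPMI8826 multiple myeloma cell line at 5000 cells per well; test concentration not given here.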 As to conditions: higher = more signal.
Experiment [10] concerns the target E3 ubiquitin-protein ligase XIAP (Homo sapiens) (UniProt P98170). In words: small molecules binding XIAP protein – biophysical, small-molecule microarray, fluorescence 635 nm, primary screen (AID 1181).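 Note: score merges 667 nm emission and signal to noise over triplicate slides.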 As to conditions: higher = more signal.

Calls of active or inactive are those of the source. Unless noted, the rule behind the calls is not given here.

Dihydroorotate dehydrogenase (quinone), mitochondrial (Plasmodium falciparum (isolate 3D7)), sequence (Q08210 whole entry, looked up): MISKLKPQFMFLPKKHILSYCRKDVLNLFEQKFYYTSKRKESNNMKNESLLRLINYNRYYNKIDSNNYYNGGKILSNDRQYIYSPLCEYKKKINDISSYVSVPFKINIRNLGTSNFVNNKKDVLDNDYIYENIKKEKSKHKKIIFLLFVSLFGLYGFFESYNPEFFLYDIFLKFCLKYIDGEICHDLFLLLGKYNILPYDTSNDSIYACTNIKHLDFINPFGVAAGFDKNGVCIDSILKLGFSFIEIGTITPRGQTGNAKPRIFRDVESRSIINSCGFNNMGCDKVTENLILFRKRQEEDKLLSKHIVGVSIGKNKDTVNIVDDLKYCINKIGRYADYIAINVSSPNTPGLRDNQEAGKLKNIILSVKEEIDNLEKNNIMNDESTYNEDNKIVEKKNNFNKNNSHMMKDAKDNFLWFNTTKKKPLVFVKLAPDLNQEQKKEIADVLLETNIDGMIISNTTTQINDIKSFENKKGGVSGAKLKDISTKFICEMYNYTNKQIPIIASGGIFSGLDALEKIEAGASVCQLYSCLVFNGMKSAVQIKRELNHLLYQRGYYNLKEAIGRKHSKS
E3 ubiquitin-protein ligase XIAP (Homo sapiens), sequence (P98170 whole entry, looked up): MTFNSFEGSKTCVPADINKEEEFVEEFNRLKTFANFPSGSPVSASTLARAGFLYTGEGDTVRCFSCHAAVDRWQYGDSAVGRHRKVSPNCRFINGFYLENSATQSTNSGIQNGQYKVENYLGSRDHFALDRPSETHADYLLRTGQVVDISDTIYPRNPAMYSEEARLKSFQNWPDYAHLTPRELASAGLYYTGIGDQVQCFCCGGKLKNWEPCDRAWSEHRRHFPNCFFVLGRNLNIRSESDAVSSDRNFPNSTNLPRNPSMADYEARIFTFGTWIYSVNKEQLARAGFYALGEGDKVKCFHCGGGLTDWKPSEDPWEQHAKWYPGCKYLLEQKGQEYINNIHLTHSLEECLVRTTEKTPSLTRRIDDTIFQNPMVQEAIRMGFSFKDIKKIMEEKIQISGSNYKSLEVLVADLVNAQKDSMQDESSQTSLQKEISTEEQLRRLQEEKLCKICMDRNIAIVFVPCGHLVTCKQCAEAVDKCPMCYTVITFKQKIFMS

Turning to `C=C[C@H](C)[C@@H](OC(=O)Nc1ccc(OC)cc1)c1ccc(O)c2ccccc12`, the z-score in [1] is -1.31; in experiment [2] it was -18.2 (active); in [3], -4.56 (inactive); in experiment [5] it was 0.802 (inactive); in [6] it was -21.8 (active); in experiment [7] it was 1.42 (inactive). Further, the z-score in experiment [8] is 0.525 (inactive); in experiment [9] it was -2.9. For the same compound, the composite z-score was -2.51 (inactive) in experiment [4] and -0.196 in [10].

With `CCOC(=O)C[C@H]1[C@H](OC(=O)c2ccc(-c3ccccc3)cc2)[C@@H](NC(=O)Cc2ccc(OC)cc2)c2cc(OCCCO)ccc2N1C(=O)c1ccccc1`, the z-score in experiment [1] was -0.616; in experiment [2] it was 0.695 (inactive); in experiment [3] it was -0.113 (inactive); in experiment [5], -0.252 (inactive); in [6], 0.87 (inactive); in experiment [7], 0.303 (inactive). Also, the figures for the z-score in [8] and in experiment [9] were 0.339 (inactive) and 0.0662, respectively. Moreover, the values for the composite z-score in experiment [4] and in [10] were 0.11 (inactive) and 0.15, respectively.

For `CC(C)C[C@@H]1NC(=O)[C@@H]2C[C@H](C(=O)NCc3ccc(F)cc3)[C@H](c3cccc(OCCO)c3)N2C1=O`, the z-score in experiment [1] is 0.137; in experiment [2], -0.929 (inactive); in [3], 0.279 (inactive); in experiment [5] it was 0.475 (inactive); in experiment [6] it was -0.694 (inactive); in experiment [7], 1.46 (inactive). Further, the figures for the z-score in experiment [8] and in experiment [9] were 1.48 (inactive) and 0.919, respectively. The composite z-score is -1.26 (inactive) in [4] and -0.052 in experiment [10].

`C=CCC(OC(C)=O)[C@@H]1[C@@H](N(Cc2ccc(-c3cccc(C(F)(F)F)c3)o2)C(=O)c2ccc(C)cc2)c2cc(OCCCO)ccc2N1C(=O)Cc1ccc2ccccc2c1` (stereo not given in full): the z-score in experiment [1] was 0.358; in experiment [2], -0.219 (inactive); in [3] it was 0.837 (inactive); in [5], -0.312 (inactive); in [6] it was 0.476 (inactive); in experiment [7], -0.333 (inactive). For the same compound, the z-score is 0.409 (inactive) in experiment [8] and 1.22 in experiment [9]. Further, the composite z-score in experiment [4] was -0.802 (inactive); in [10] it was -0.0286.

On to `CC(C)NC(=O)[C@@H]1c2ccccc2C(=O)N(C2Cc3ccccc3C2)[C@H]1c1ccc(CO)cc1`, for which the z-score in experiment [1] is 0.785; in experiment [2] it was 0.0928 (inactive); in [3], 1.16 (inactive); in [5] it was -0.0528 (inactive); in [6], 0.744 (inactive); in experiment [7], 0.859 (inactive). Moreover, the z-score in experiment [8] is 0.95 (inactive); in experiment [9], 1.59. The composite z-score in experiment [4] was -0.427 (inactive); in experiment [10], 0.133.

Turning to `COc1cc2c(cc1OC)CN(C(=O)[C@H]1[C@@H]3C(=O)O[C@@H](c4ccccc4)[C@@H](c4ccccc4)N3[C@@H](c3ccc(O)cc3)[C@]13C(=O)Nc1ccccc13)CC2`, the z-score is -0.102 in experiment [1]; 0.744 (inactive) in experiment [2]; -0.426 (inactive) in experiment [3]; 1.67 (inactive) in experiment [5]; 1.07 (inactive) in experiment [6]; 0.188 (inactive) in experiment [7]. The z-score in experiment [8] was -0.144 (inactive); in experiment [9], 0.0788. Moreover, the composite z-score in experiment [4] was 0.806 (inactive); in experiment [10], 0.188.

Take `O=C(N1CCCCC1)[C@]1(Cc2ccccc2)N=C(c2ccc(OCCCO)cc2)O[C@@H]1c1ccccc1`: the z-score in experiment [1] was 0.0053; in experiment [2] it was -1.88 (inactive); in experiment [3], -2.94 (inactive); in experiment [5] it was 0.208 (inactive); in [6], 1.02 (inactive); in experiment [7] it was 0.137 (inactive). The z-score was -0.829 (inactive) in experiment [8] and -3.93 in experiment [9]. In addition, the results for the composite z-score in experiment [4] and in experiment [10] were -0.0047 (inactive) and 0.205, respectively.

In the case of `C=CC[C@@]12N=C(c3ccc(OCCCO)cc3)O[C@@H]1c1ccccc1N(C)C2=O`, the z-score in experiment [1] is -0.0241; in experiment [2], -0.926 (inactive); in experiment [3], -2.53 (inactive); in [5] it was 0.0684 (inactive); in experiment [6], 1.46 (inactive); in experiment [7], 0.817 (inactive). Further, the figures for the z-score in experiment [8] and in experiment [9] were 1.18 (inactive) and -0.912, respectively. For the same compound, the composite z-score is 0.579 (inactive) in experiment [4] and 0.368 in experiment [10].

Regarding `C=C(C)[C@@H]1CC=C(C(O)C2C=CC3C(=O)N(c4ccccc4)C(=O)C3N2Nc2ccccc2)CC1` (stereo not given in full), the z-score in experiment [1] was -0.126; in experiment [2], -1.81 (inactive); in experiment [3], 0.272 (inactive); in experiment [5], 1.6 (inactive); in [6] it was 0.367 (inactive); in experiment [7], 0.195 (inactive). Also, the z-score is -0.0871 (inactive) in experiment [8] and 0.37 in experiment [9]. The composite z-score in experiment [4] is -0.376 (inactive); in experiment [10], 0.0997.

As to `COC(=O)[C@]1(CCC(=O)OC(C)(C)C)N=C(c2ccc(OCCCO)cc2)O[C@@H]1c1ccccc1CN=[N+]=[N-]`, the z-score in experiment [1] was -1.72; in [2], 1.01 (inactive); in experiment [3], -5.09 (inactive); in experiment [5], 1.53 (inactive); in [6], 1.84 (inactive); in [7], 0.637 (inactive). Also, the z-score in experiment [8] was -0.721 (inactive); in [9], -4.68. The composite z-score was 0.965 (inactive) in [4] and -0.0773 in [10].

For the compound `CC(C)[Si](C#Cc1ccc(Oc2ccccc2)cc1)(O[Si](C#Cc1ccc(Oc2ccccc2)cc1)(C(C)C)C(C)C)C(C)C`, the z-score in experiment [1] is 0.0013; in experiment [2] it was 1.95 (inactive); in [3], 0.698 (inactive); in experiment [5], -0.133 (inactive); in experiment [6], 1.88 (inactive); in experiment [7], 0.879 (inactive). The z-score in experiment [8] is 0.3 (inactive); in [9], 0.603. Besides, the composite z-score in experiment [4] was 0.936 (inactive); in experiment [10], -0.0009.

Regarding `COC(=O)[C@@]1(Cc2ccccc2)N=C(c2ccc(OCCCO)cc2)O[C@H]1c1ccccc1`, the z-score in [1] was -0.882; in experiment [2], -2.46 (inactive); in [3] it was -2.96 (inactive); in [5], 0.991 (inactive); in [6], 1.47 (inactive); in experiment [7] it was 2.8 (inactive). The values for the z-score in experiment [8] and in experiment [9] were 0.608 (inactive) and -2.43, respectively. In addition, the composite z-score in [4] is 1.14 (inactive); in experiment [10], 0.244.
